PubChem BioAssay (NCI)
This is part of a sample that, as a whole, favours compounds with a hit. Of some 83,000 tested, about 20% had one in any assay.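 Testing used 96-well plates and a 48-hour single-concentration exposure. Example: -40 means 40% of the starting cells died.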 Activity calls are given as the source filed them. Rule for the calls: active = growth percent below 10; inactive = the rest.

Key:
Experiment in all cases: NCI-60 one-dose screen, 48 h (100 = growth as untreated, 0 = no growth, -100 = all killed)
T-47D breast = details: 10 µM unless noted
BT-549 breast = details: 10 µM unless noted
MDA-MB-435 melanoma = details: 10 µM unless noted
SW-620 colon = details: 10 µM unless noted
MCF7 breast = details: 10 µM unless noted
HCT-116 colon = details: 10 µM unless noted
HCC-2998 colon = details: 10 µM
KM12 colon = details: 10 µM unless noted

Measured: growth

CS(=O)(=O)N1CCN(Cc2cc3nc(-c4cccc5[nH]ncc45)nc(N4CCOCC4)c3s2)CC1
inactive: BT-549 breast 18.2% | MDA-MB-435 melanoma 22.4% | SW-620 colon 38.8% | HCT-116 colon 28.3% | HCC-2998 colon 22.8% | KM12 colon 16.3%
active: T-47D breast -21.7% | MCF7 breast 5.28%

COc1ccc(C(=O)N2c3ccccc3Sc3ccccc32)c(F)c1
active: MDA-MB-435 melanoma -37.6%
inactive: T-47D breast 40.2% | BT-549 breast 22.7% | SW-620 colon 15% | MCF7 breast 24.2% | HCT-116 colon 20.1% | HCC-2998 colon 30.3% | KM12 colon 22.7%

COc1ccc2nc3cc(Cl)ccc3c(Nc3ccc(N(C)C)cc3)c2c1
inactive: T-47D breast 86.3% | BT-549 breast 72.1% | MDA-MB-435 melanoma 99.9% | SW-620 colon 95.1% | MCF7 breast 83.5% | HCT-116 colon 96.9% | HCC-2998 colon 91.9% | KM12 colon 83.1%

O=C(NOCCO)c1ccc2cncn2c1Nc1ccc(I)cc1F
inactive: T-47D breast 83.4% | BT-549 breast 88.8% | MDA-MB-435 melanoma 47.4% | SW-620 colon 24.6% | MCF7 breast 96.2% | HCT-116 colon 15.1% | KM12 colon 28.6%

O=C(COc1cccc(/C=C2\Cc3ccc(Cl)cc3C2=O)c1)Nc1nccs1
inactive: T-47D breast 55.5% | BT-549 breast 87.3% | MDA-MB-435 melanoma 86.6% | SW-620 colon 110% | MCF7 breast 35.1% | HCT-116 colon 64.5% | KM12 colon 77.2%

ClCc1ccc(-c2ccc(Cn3cnc4nc(Cl)nc(Cl)c43)cc2)cc1
active: T-47D breast -10.5% | BT-549 breast -44.8% | MDA-MB-435 melanoma -19.5% | SW-620 colon -46.8% | MCF7 breast -42.4% | HCT-116 colon -72.4% | KM12 colon -63%

O=C1NC(=O)C(c2cnc3ccccn23)=C1c1cn2c3c(cc(F)cc13)CN(C(=O)N1CCCCC1)CC2
inactive: T-47D breast 33.8% | BT-549 breast 61.1% | MDA-MB-435 melanoma 51.2% | SW-620 colon 59.6% | MCF7 breast 35.2% | HCT-116 colon 17.1% | KM12 colon 46.2%

Cc1nc(-c2cn3c(n2)-c2ccc(-c4cnn(C(C)(C)C(N)=O)c4)cc2OCC3)n(C(C)C)n1
active: T-47D breast -9.88%
inactive: BT-549 breast 14.9% | MDA-MB-435 melanoma 27.8% | SW-620 colon 44% | MCF7 breast 13.7% | HCT-116 colon 20.4% | KM12 colon 16.2%

c1cn2cc(-c3ccc4cn[nH]c4c3)nc(Nc3ccc(N4CCOCC4)cc3)c2n1
inactive: T-47D breast 49.2% | BT-549 breast 66.2% | MDA-MB-435 melanoma 76.8% | SW-620 colon 69.2% | MCF7 breast 66.2% | HCT-116 colon 52.4% | KM12 colon 20.5%

C=CC(=O)Nc1cccc(Oc2nc(Nc3ccc(N4CCN(C)CC4)cc3)nc3ccsc23)c1
active: T-47D breast -51% | BT-549 breast -37.5% | MDA-MB-435 melanoma -93.3% | SW-620 colon -62.2% | MCF7 breast -60.9% | HCT-116 colon -89.2% | KM12 colon -79.1%

CCCS(=O)(=O)Nc1ccc(F)c(C(=O)c2c[nH]c3ncc(-c4ccc(Cl)cc4)cc23)c1F
inactive: BT-549 breast 41.1% | MDA-MB-435 melanoma 13.4% | SW-620 colon 78.5% | MCF7 breast 44.6% | HCT-116 colon 27.3% | KM12 colon 32%
active: T-47D breast 8.42%

CC(=O)NCC(=O)N1[C@@H]2CC[C@H]1c1ccc(Nc3ncc(C(F)(F)F)c(NC4CCC4)n3)cc12
inactive: T-47D breast 88.4% [2.5 µM] | BT-549 breast 36.3% [2.5 µM] | MDA-MB-435 melanoma 39.9% [2.5 µM] | SW-620 colon 16.3% [2.5 µM] | MCF7 breast 25.1% [2.5 µM] | HCT-116 colon 13.4% [2.5 µM]
active: KM12 colon 3.64% [2.5 µM]

C[C@@H]1COCCN1c1cc(C2([S@](C)(=N)=O)CC2)nc(-c2ccnc3[nH]ccc23)n1
inactive: T-47D breast 21.4% | BT-549 breast 27.2% | MDA-MB-435 melanoma 31% | SW-620 colon 43.7% | MCF7 breast 14.4% | HCT-116 colon 35.5% | KM12 colon 21.4%

CNC(=O)c1ccccc1Nc1nc(Nc2ccc3c(c2OC)CCC[C@H](N2CCN(CCO)CC2)C3)ncc1Cl
active: T-47D breast -23.1% | MDA-MB-435 melanoma -27.6% | SW-620 colon -19.9% | MCF7 breast 6.63% | HCT-116 colon -62.6% | KM12 colon -27.3%
inactive: BT-549 breast 29.7%

Cc1nn(-c2ccccc2)c2c1N=c1s/c(=C\c3cn(-c4ccccc4)nc3-c3ccc(Cl)cc3)c(=O)n1C(C)N2 (stereo not drawn)
inactive: T-47D breast 103% | BT-549 breast 105% | MDA-MB-435 melanoma 88.6% | SW-620 colon 103% | MCF7 breast 90.6% | HCT-116 colon 75.2% | KM12 colon 91.8%

Nc1nc(=S)c2ncn(C3OC(COC(=O)c4ccc(Cl)cc4)C(OC(=O)c4ccc(Cl)cc4)C3OC(=O)c3ccc(Cl)cc3)c2[nH]1 (stereo not drawn)
inactive: T-47D breast 59.6% | BT-549 breast 113% | MDA-MB-435 melanoma 103% | SW-620 colon 100% | MCF7 breast 59.8% | HCT-116 colon 76% | KM12 colon 83.9%

O=C(Nc1ccc(-c2ccnc(Nc3ccc(N4CCOCC4)cc3)n2)cc1)[C@@H]1CCCN1
inactive: T-47D breast 56.1% | BT-549 breast 50.9% | MDA-MB-435 melanoma 57.7% | SW-620 colon 76.6% | MCF7 breast 58% | HCT-116 colon 34.1% | KM12 colon 35.6%

COC(=O)c1[nH]cnc1/N=N/N(C)CCO
inactive: T-47D breast 91.1% | BT-549 breast 98.4% | MDA-MB-435 melanoma 112% | SW-620 colon 102% | MCF7 breast 96% | HCT-116 colon 93.5% | KM12 colon 106%

O=C(Nc1cnn2ccc(N3CCC[C@@H]3c3cc(F)ccc3F)nc12)N1CC[C@H](O)C1
inactive: T-47D breast 78.3% | BT-549 breast 90.5% | MDA-MB-435 melanoma 93% | SW-620 colon 106% | MCF7 breast 99.7% | HCT-116 colon 83.1% | KM12 colon 26.7%

Cc1cccc(Cl)c1NC(=O)c1cnc(Nc2cc(N3CCOCC3)cc(N3CCOCC3)c2)s1
inactive: BT-549 breast 56.3% | MDA-MB-435 melanoma 10.3% | SW-620 colon 82.2% | MCF7 breast 75% | HCT-116 colon 11.5% | KM12 colon 62.4%
active: T-47D breast 0.787%

CCCNC(=O)c1cn2ncnc(Nc3cc(C(=O)NC4CC4)ccc3C)c2c1C
inactive: T-47D breast 65.3% | BT-549 breast 103% | MDA-MB-435 melanoma 89.9% | SW-620 colon 39% | MCF7 breast 83.6% | HCT-116 colon 101% | KM12 colon 99.6%

CC1(C)NC(=O)c2[nH]c3c(Cl)c(Cl)ccc3c2C1C#N (stereo not drawn)
inactive: T-47D breast 59.2% | BT-549 breast 73.3% | MDA-MB-435 melanoma 88.1% | SW-620 colon 105% | MCF7 breast 87% | HCT-116 colon 83.6% | KM12 colon 93.4%

O=C1NC(=O)/C(=C/c2ccc3nccc(-c4ccncc4)c3c2)S1
active: T-47D breast -41.7% | BT-549 breast -36.7% | MDA-MB-435 melanoma -11% | SW-620 colon 1.44% | MCF7 breast 0.645% | HCT-116 colon -38.6% | KM12 colon 1.44%

COc1cc2c(cc1OCCCCCCN1CCN(c3ncnc4ccccc34)CC1)N=CC1CCCN1C2=O (stereo not drawn)
inactive: MCF7 breast 11.2%
active: T-47D breast 6.98% | BT-549 breast -40.8% | MDA-MB-435 melanoma -77.1% | SW-620 colon -19.1% | HCT-116 colon 3.4% | KM12 colon -27.9%

O=c1[nH]c([C@@H]2CCCN2)nc2c1oc1ccc(Cl)cc12
inactive: T-47D breast 56.4% | BT-549 breast 58.5% | MDA-MB-435 melanoma 73.3% | SW-620 colon 22.7% | MCF7 breast 49.2% | HCT-116 colon 33.6% | KM12 colon 31.6%

O=C1CSC(c2c(F)cccc2Cl)N1NC(=O)C(O)(c1ccccc1)c1ccccc1 (stereo not drawn)
inactive: T-47D breast 93.3% | BT-549 breast 104% | MDA-MB-435 melanoma 104% | SW-620 colon 99.9% | MCF7 breast 110% | HCT-116 colon 94.8% | KM12 colon 108%

O=C(c1c(F)ccc(NS(=O)(=O)N2CC[C@@H](F)C2)c1F)c1c[nH]c2ncc(-c3cnc(C4CC4)nc3)cc12
active: T-47D breast 9.33%
inactive: BT-549 breast 61.6% | MDA-MB-435 melanoma 16.8% | SW-620 colon 66.6% | MCF7 breast 61.3% | HCT-116 colon 30.8% | KM12 colon 54.4%

CCCC(=O)OCC1OC(n2cnc3c(=S)nc(N)[nH]c32)C(OC(=O)CCC)C1OC(=O)CCC (stereo not drawn)
inactive: T-47D breast 33.4% | BT-549 breast 34.2% | MDA-MB-435 melanoma 36.3% | SW-620 colon 52% | MCF7 breast 17.8% | HCT-116 colon 24.7% | KM12 colon 41%

Cc1cccc(Cl)c1NC(=O)c1cnc(Nc2cc(N3CCOCC3)cc(S(C)(=O)=O)c2)s1
inactive: BT-549 breast 66.7% | MDA-MB-435 melanoma 69.9% | SW-620 colon 113% | MCF7 breast 65% | HCT-116 colon 13.2% | KM12 colon 87.8%
active: T-47D breast -15.6%

O=C(Nc1ccc(C2=NCCCN2)cc1)c1ccc(C(=O)Nc2ccc(C3=NCCCN3)cc2)nc1
inactive: T-47D breast 97.3% | BT-549 breast 106% | MDA-MB-435 melanoma 117% | SW-620 colon 104% | MCF7 breast 98% | HCT-116 colon 93.2% | KM12 colon 112%
